Source: PubChem BioAssay (NCI)
The panel holds about 83,000 compounds, 20% with a hit somewhere; the sample as a whole holds those more often.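 Cells were grown in 96-well plates and exposed to the test compound at a single concentration for 48 hours; results are reported as percent growth, with values below 10 considered active.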 A number with no mark means an inactive call. The source made the active and inactive calls.

Assays:
Experiment in all cases: NCI-60 one-dose screen, 48 h (100 = growth as untreated, 0 = no growth, -100 = all killed)
[1] = test system: BT-549 breast; settings: 10 µM
[2] = test system: MDA-MB-435 melanoma; settings: 10 µM
[3] = test system: SW-620 colon; settings: 10 µM
[4] = test system: MCF7 breast; settings: 10 µM unless noted
[5] = test system: HCT-116 colon; settings: 10 µM
[6] = test system: HCC-2998 colon; settings: 10 µM
[7] = test system: KM12 colon; settings: 10 µM

## COC(=O)C(C)Oc1ccc(OC#N)cc1 (centres undefined)
[1]
  growth: 120%
[2]
  growth: 102%
[3]
  growth: 95.6%
[4]
  growth: 98%
[5]
  growth: 108%
[6]
  growth: 105%
[7]
  growth: 99.8%

## COc1nc(N)nc2c1ncn2C1OC(CO)CC1O (centres undefined)
[1]
  growth: 94.3%
[2]
  growth: 105%
[3]
  growth: 108%
[4]
  growth: 100%
[5]
  growth: 98.8%
[6]
  growth: 105%
[7]
  growth: 103%

## COc1ccc(-c2cc(-c3cc(-c4ccc(OC)cc4)nc(N)n3)nc(N)n2)cc1
[1]
  growth: 95.2%
[2]
  growth: 97.5%
[3]
  growth: 97.5%
[4]
  growth: 91.2%
[5]
  growth: 103%
[6]
  growth: 112%
[7]
  growth: 101%

## Cc1ccc(/C=C2\SC(=S)N(c3ccc(F)cc3)C2=O)o1
[1]
  growth: 112%
[2]
  growth: 77.4%
[3]
  growth: 93.3%
[4]
  growth: 71.1%
[5]
  growth: 64.5%
[6]
  growth: 118%
[7]
  growth: 78.2%

## COc1ccc2c(c1)CCc1c-2n[nH]c1-c1[nH]nc2c1CCc1cc(OC)ccc1-2
[1]
  growth: 54.6%
[2]
  growth: -5.37% (active)
[3]
  growth: 45%
[4]
  growth: 12.6%
[5]
  growth: 32.4%
[6]
  growth: 80.9%
[7]
  growth: 47.6%

## CNC(=S)NC(C)(C)C
[1]
  growth: 89.5%
[2]
  growth: 106%
[3]
  growth: 103%
[4]
  growth: 97.4%
[5]
  growth: 102%
[6]
  growth: 115%
[7]
  growth: 106%

## Cc1ccc(C)n1-c1ccsc1C(=O)NNC(=O)C(Cl)Cl
[1]
  growth: 112%
[2]
  growth: 98.4%
[3]
  growth: 102%
[4]
  growth: 96.9%
[5]
  growth: 105%
[6]
  growth: 105%
[7]
  growth: 101%

## CC1CCCCN1C(=S)Nc1ccc(S(=O)(=O)N2CCCCC2)cc1 (centres undefined)
[1]
  growth: 93.4%
[2]
  growth: 96.3%
[3]
  growth: 93.2%
[4]
  growth: 102%
[5]
  growth: 91.5%
[6]
  growth: 112%
[7]
  growth: 97.1%

## O=C(Cc1nc2ccc([N+](=O)[O-])cc2nc1CC(=O)c1ccccc1)c1ccccc1
[1]
  growth: 37.3%
[2]
  growth: 63.3%
[3]
  growth: 62.6%
[4]
  growth: 30.1%
[5]
  growth: 34.8%
[6]
  growth: 89%
[7]
  growth: 39.4%

## Cc1cc2nc(CC(=O)c3ccccc3)c(=O)[nH]c2cc1C
[1]
  growth: 89.6%
[2]
  growth: 106%
[3]
  growth: 94.3%
[4]
  growth: 78.1%
[5]
  growth: 80.3%
[6]
  growth: 110%
[7]
  growth: 100%

## Cc1cc2nc(CC(=O)c3cccc([N+](=O)[O-])c3)c(=O)[nH]c2cc1C
[1]
  growth: 87%
[2]
  growth: 93.9%
[3]
  growth: 93.7%
[4]
  growth: 74.8%
[5]
  growth: 54.8%
[6]
  growth: 89.9%
[7]
  growth: 86.6%

## COc1ccc(C2OC(N)=C(O)C2=O)cc1OC (centres undefined)
[1]
  growth: 102%
[2]
  growth: 110%
[3]
  growth: 103%
[4]
  growth: 93.8%
[5]
  growth: 99.7%
[6]
  growth: 107%
[7]
  growth: 109%

## c1c(-c2cc(C3CC3)[nH]n2)n[nH]c1C1CC1
[1]
  growth: 94%
[2]
  growth: 109%
[3]
  growth: 102%
[4]
  growth: 92.8%
[5]
  growth: 83.6%
[6]
  growth: 102%
[7]
  growth: 109%

## O=C1NC(=O)C2C(=O)NC(=O)C1C21CCc2ccccc21 (centres undefined)
[1]
  growth: 106%
[2]
  growth: 112%
[3]
  growth: 101%
[4]
  growth: 93.1%
[5]
  growth: 96.7%
[6]
  growth: 115%
[7]
  growth: 105%

## CCCCNC(=O)C(=O)NCCCC
[1]
  growth: 98.8%
[2]
  growth: 104%
[3]
  growth: 104%
[4]
  growth: 94.1%
[6]
  growth: 114%
[7]
  growth: 102%

## COC(=O)c1[nH]c(=O)c(C#N)c(C(=O)OC)c1C(=O)c1ccccc1
[1]
  growth: 110%
[2]
  growth: 99.9%
[3]
  growth: 102%
[4]
  growth: 68.9%
[5]
  growth: 99.3%
[6]
  growth: 113%
[7]
  growth: 102%

## COc1ccccc1NC(=O)C1=C(C)NC(C)=C(C(=O)Nc2ccccc2OC)C1c1cccc([N+](=O)[O-])c1
[1]
  growth: 73.6%
[2]
  growth: 75.4%
[3]
  growth: 88%
[4]
  growth: 47.8%
[6]
  growth: 76.9%
[7]
  growth: 67.3%

## COC(=O)c1cc(-c2ccc(Cl)c(Cl)c2)[nH]c(=O)c1C#N
[1]
  growth: 104%
[2]
  growth: 104%
[3]
  growth: 99.1%
[4]
  growth: 89.1%
[5]
  growth: 97.2%
[6]
  growth: 117%
[7]
  growth: 109%

## O=C(Cc1nc2ccc([N+](=O)[O-])cc2nc1CC(=O)c1cccnc1)c1cccnc1
[1]
  growth: 8.87% (active)
[2]
  growth: 89.8%
[3]
  growth: 81.3%
[4]
  growth: 47.4%
[6]
  growth: 96.2%
[7]
  growth: 63.1%

## CCS(=O)(=O)CCCl
[1]
  growth: 95.9%
[2]
  growth: 104%
[3]
  growth: 102%
[4]
  growth: 76.8%
[5]
  growth: 98.7%
[6]
  growth: 125%
[7]
  growth: 99.1%

## Cc1ncc(C#N)c(N)n1
[1]
  growth: 94.4%
[2]
  growth: 90.2%
[3]
  growth: 99.9%
[4]
  growth: 99.7%
[5]
  growth: 96.7%
[6]
  growth: 102%
[7]
  growth: 104%
